High-throughput results from PubChem BioAssay.
Hits are enriched below; roughly 8% of the tested compounds scored in any of these assays.
Marburg entry inh = Marburg virus entry inhibition | Potency, µM (titrated, usually from 37.8 µM), most hits filed as inhibitors | AID 540276 | hit rate 1.8% among 300,000 | Marburg virus pseudotyped entry inhibition, cell reporter; calls by dose curve; tested in HEK293 cells
SARS PLpro yeast = blocks SARS-CoV papain-like protease in a yeast assay. S. cerevisiae expressing SARS-CoV PLpro, growth rescue. Potency, µM (series often up to 32.9 µM), hits mostly activators. hit rate 0.19% among 330,000; calls by dose curve; note: nearly all actives have a fitted effect of over 55% in size
HCMV inh = inhibitors of human cytomegalovirus. AID 1259415. hit rate 4.5% among 410,000. activity change, negative = inhibition, % at 57.5 µM. HFF cells, HCMV-luciferase reporter, 72 h; stronger effect = lower value; in the data active = activity change below about -60%; inconclusive = no clear call, values can overlap the other calls; inactive = above about -39%
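Compounds were evaluated in HFFs infected with an HCMV luciferase reporter virus (MOI 1 PFU/cell). Luciferase in lysates collected 72 h post infection served as the replication measure.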
Lassa entry inh = blocks Lassa virus binding to or entry into cells | Lassa virus pseudotype entry inhibition, cell reporter | hit rate 1.2% among 300,000 | Potency, µM (titrated, usually from 37.9 µM), usual class: inhibitors; calls by dose curve; tested in HEK293 cells; note: nearly all actives have a fitted effect of over 50% in size
HCV inhibitor = inhibitors of hepatitis C virus infection | Huh7.5.1 HCVcc-Cre infection, luciferase reporter, 44 h | Potency, µM (series often up to 41.8 µM), hits mostly inhibitors | hit rate 3.4% among 340,000 | AID 651820; active = well fitted inhibition curve with a large enough effect; inconclusive = small, poorly fitted or top-dose-only effect, or another doubt; inactive = no such curve, though single readings can be large or run the other way
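Luciferase read-out (15 sec integration) after a 15 min room-temperature substrate step quantifies HCVcc-Cre infection. Cells, 1,000 per well, had compound added 4 h post-plating, then virus at ~0.5 moi, and were cultured 44 h.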
FMDV antiviral = foot and mouth disease virus antiviral activity. FMDV antiviral cell-based qHTS. Potency, µM (top dose mostly 57.9 µM), most hits filed as inhibitors. hit rate 1.2% among 410,000; calls by dose curve; tested in HEK293T cells; note: read-out not given here; nearly all actives have a fitted effect of over 45% in size
Large screens that a line does not name were inactive; ! = not active in a repeat.

COc1cc(/C=C2\SC(N)=NC2=O)cc(Cl)c1O	none (no result: Marburg entry inh, Lassa entry inh)
O=C(c1cccc(S(=O)(=O)NCc2ccccc2)c1)N1CCN(c2ccccc2Cl)CC1	HCV inhibitor 11.2µM (no result: SARS PLpro yeast, Lassa entry inh)
N#Cc1c(NCCCO)nc(-c2ccco2)c2c1CCCC2	HCV inhibitor 10µM
Cc1cc(/C=C2\SC(=Nc3ccc(F)cc3)NC2=O)c(C)n1-c1ccc(S(N)(=O)=O)cc1	Marburg entry inh inconclusive, HCMV inh -83.6, Lassa entry inh inconclusive, HCV inhibitor 3.55µM, FMDV antiviral 35.5µM
COC(=O)c1ccc(Oc2c(C)oc3cc(OCc4cnn(-c5ccccc5)c4)ccc3c2=O)cc1	none
CC1CCN(c2nc3c(c(=O)[nH]c(=O)n3C)n2Cc2ccccc2)CC1	none (no result: Marburg entry inh, Lassa entry inh)
CCOc1ccccc1Nc1ncnc2ccccc12	HCV inhibitor 10µM
Brc1ccc2ncnc(NCc3ccco3)c2c1	Marburg entry inh inconclusive, HCMV inh -87, Lassa entry inh inconclusive, HCV inhibitor 25µM, FMDV antiviral 14µM
CC(C)(O)C1CC[C@@](C)([C@@H]2CC[C@]3(C)[C@H]2[C@H](O)CC2[C@@]4(C)CCC(O)C(C)(C)C4C(OC4OC(CO)C(O)C(O)C4O[C@@H]4OCC(O)C(O)C4O)C[C@]23C)O1 (stereo not given in full)	none (no result: Marburg entry inh, Lassa entry inh)
CCS(=O)(=O)N1CC(=O)N(c2ccc(Cl)cc2C)C(C)(C(=O)NC2CCCCCC2)C1 (stereo not given)	Lassa entry inh inconclusive (no result: Marburg entry inh, SARS PLpro yeast, HCV inhibitor)
Cc1ccc(C(C)C)c(OCC(=O)NNC(=O)Nc2ccccc2)c1	Marburg entry inh inconclusive, HCMV inh -67 (no result: SARS PLpro yeast)
CN(C)S(=O)(=O)c1ccc2c(c1)C(=O)c1cc(S(=O)(=O)N(C)C)ccc1CC2	none (no result: Marburg entry inh, Lassa entry inh, HCV inhibitor)
CCC(CC)C(=O)Nc1ccc([N+](=O)[O-])cn1	HCMV inh -83.9
COc1cc2c(cc1OC)C(c1ccc(F)cc1)N(c1ccc(F)cc1)C(=O)C2 (stereo not given)	none (no result: SARS PLpro yeast, HCV inhibitor)
CCN(CC)C(=O)c1sc2c(c1C)c(=O)n(-c1ccc(C)c(C)c1)c(=O)n2CC(=O)Nc1ccc(OC)cc1OC	none (no result: Marburg entry inh, SARS PLpro yeast, HCV inhibitor)
CC(C)Cn1c(N)c(C(=O)COC(=O)c2cc(-c3ccccc3)nc3ccccc23)c(=O)n(C)c1=O	HCV inhibitor inconclusive, FMDV antiviral inconclusive
Cc1nc2ccccn2c1-c1csc(Nc2cccc(C(=O)O)c2)n1	HCMV inh inconclusive
COC(=O)Nc1ccc(S(=O)(=O)N2CCC(Cc3ccccc3)CC2)cc1	Marburg entry inh inconclusive, Lassa entry inh 21µM
COc1ccc(OC)c(NC(=O)C2CC(=O)N(CCc3ccc(F)cc3)C2)c1 (stereo not given)	none (no result: SARS PLpro yeast, HCMV inh)
COc1ccc(N=c2sc3ccccc3n2C)cc1	Lassa entry inh inconclusive (no result: FMDV antiviral)
COc1ccc(-c2cc3nc(-c4ccccc4)cc(N4CCN(C(C)=O)CC4)n3n2)cc1	FMDV antiviral inconclusive (no result: Marburg entry inh, SARS PLpro yeast, Lassa entry inh, HCV inhibitor)
Cc1c(Cl)cccc1NC(=O)CCS(=O)(=O)c1ccc2c(c1)CC(=O)N2C	none (no result: Marburg entry inh, SARS PLpro yeast, HCV inhibitor)
CNC(=O)CCc1nc(-c2ccc(C(C)(C)C)cc2)no1	Marburg entry inh 0.89µM, Lassa entry inh inconclusive
COc1ccc(-c2nc3cnc(Oc4cccc(Cl)c4)nc3n(C3CC3)c2=O)cc1	none (no result: Marburg entry inh, SARS PLpro yeast, HCMV inh, Lassa entry inh, HCV inhibitor)
COc1ccc(Cn2nnnc2C(c2ccccc2Cl)N2CCN(C3CCCC3)CC2)cc1 (stereo not given)	Marburg entry inh inconclusive
O=c1c2ccccc2nc(-c2ccc(Cl)c(Cl)c2)n1O	HCMV inh -63, Lassa entry inh inconclusive
O=C(Nc1nc2n(n1)C(c1ccc(F)cc1)C=C(c1ccc(Cl)cc1)N2)c1ccc([N+](=O)[O-])cc1 (stereo not given)	Marburg entry inh 2.8µM, HCMV inh inconclusive, Lassa entry inh inconclusive (no result: SARS PLpro yeast, HCV inhibitor)
CCOC(=O)c1c(N)sc(C(=O)Nc2ccccc2F)c1C	none (no result: Marburg entry inh, Lassa entry inh)
CCOC(=O)c1sc2nc(C)nc(Nc3ccc(OC)cc3)c2c1C	Marburg entry inh inconclusive, HCMV inh -67
CC1(C)Cc2nc(Cl)c(C#N)cc2CO1	HCMV inh -99.7
Cc1ccc(N2CC(NC(=O)c3ccc4c(c3)OCO4)CC2=O)cc1 (stereo not given)	none (no result: Marburg entry inh, SARS PLpro yeast, HCV inhibitor)
C(=NN=C(NN=Cc1cccs1)NN=Cc1cccs1)c1cccs1	Marburg entry inh inconclusive, Lassa entry inh inconclusive, HCV inhibitor 10µM (no result: SARS PLpro yeast)
Cc1ccc(-n2nc3cc(C)c(N)cc3n2)cc1	Marburg entry inh inconclusive, Lassa entry inh 12.6µM
C/C(=N\NC(=O)c1ccc(Cl)cc1)c1ccccn1	Marburg entry inh 0.89µM, HCMV inh -101, Lassa entry inh 1.3µM, HCV inhibitor 3.2µM, FMDV antiviral inconclusive
